Data reported in PubChem BioAssay AID1259341 (Broad Institute, 2017).

target: Caspase recruitment domain-containing protein 9 (Homo sapiens) + E3 ubiquitin-protein ligase TRIM62 (Homo sapiens) (UniProt Q9H257+Q9BVG3); assay: disruptors of CARD9-TRIM62 binding, primary screen, cell lysate, HEK293FT lysates, Luminex bead ELISA (AID 1259341); settings: PE fluorescence, hits give low values, concentration not given here;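 further: PE anti-Flag signal of Flag-CARD9 captured by myc-TRIM62 beads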
Sequence (Q9BVG3 whole entry, looked up, the tested form may be a part): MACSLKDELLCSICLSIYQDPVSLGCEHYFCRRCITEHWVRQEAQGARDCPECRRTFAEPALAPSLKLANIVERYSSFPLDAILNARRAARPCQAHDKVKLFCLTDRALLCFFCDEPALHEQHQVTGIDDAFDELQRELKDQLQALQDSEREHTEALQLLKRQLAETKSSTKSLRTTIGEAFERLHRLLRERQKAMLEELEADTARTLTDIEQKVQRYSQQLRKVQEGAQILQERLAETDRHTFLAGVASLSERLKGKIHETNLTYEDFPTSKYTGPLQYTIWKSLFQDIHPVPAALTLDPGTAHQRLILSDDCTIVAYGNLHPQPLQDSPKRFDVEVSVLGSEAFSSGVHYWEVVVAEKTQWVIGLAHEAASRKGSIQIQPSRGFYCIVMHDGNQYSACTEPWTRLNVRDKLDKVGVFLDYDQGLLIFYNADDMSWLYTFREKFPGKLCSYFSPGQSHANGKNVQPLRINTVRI
Sequence (Q9H257 whole entry, looked up, the tested form may be a part): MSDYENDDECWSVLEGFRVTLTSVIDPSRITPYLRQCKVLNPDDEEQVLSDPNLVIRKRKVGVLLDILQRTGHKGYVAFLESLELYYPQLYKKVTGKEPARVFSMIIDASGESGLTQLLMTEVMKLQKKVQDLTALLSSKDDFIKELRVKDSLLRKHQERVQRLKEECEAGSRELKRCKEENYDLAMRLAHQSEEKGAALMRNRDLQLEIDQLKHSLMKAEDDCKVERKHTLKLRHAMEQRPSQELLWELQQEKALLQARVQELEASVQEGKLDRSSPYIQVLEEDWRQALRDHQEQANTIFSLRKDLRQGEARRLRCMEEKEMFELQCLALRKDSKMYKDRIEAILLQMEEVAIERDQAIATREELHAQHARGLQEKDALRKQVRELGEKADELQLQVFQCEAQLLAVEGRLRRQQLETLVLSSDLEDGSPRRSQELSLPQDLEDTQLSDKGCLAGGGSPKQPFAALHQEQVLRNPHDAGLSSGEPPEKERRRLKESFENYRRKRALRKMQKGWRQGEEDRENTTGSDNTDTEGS

Activity change, negative = inhibition, inactive:
N#Cc1c(NC(=O)CSc2nc3ccccc3o2)sc2c1CCC2 2.26%
CCCN1CCc2nc(SCc3nc(-c4ccc(OC)cc4OC)oc3C)[nH]c(=O)c2C1 -0.271%
O=C1c2cccnc2C(=O)N1Cc1ccc(S(=O)(=O)NCc2ccco2)cc1 29.2%
CN(C)C(CN=C1NS(=O)(=O)c2ccccc21)c1ccco1 (stereo unspecified) -0.48%
CC(=O)c1sc2nc(-c3ccco3)ccc2c1N -8.74%
O=C(Nc1nccs1)c1cc(-c2ccccn2)nc2c(Cl)cccc12 -0.831%
O=C(Nc1nc(-c2ccco2)c(-c2ccco2)s1)C1CCC1 -9.96%
Cc1noc(C)c1S(=O)(=O)Nc1ccc2c(c1)C(=O)N([C@H](C)CO)C[C@H](C)[C@@H](CN(C)C(=O)C1CCCCC1)OCCCC[C@H](C)O2 7.66%
N#Cc1sc2nc(-c3ccccc3)cc(-c3ccco3)c2c1N 2.21%
O=[N+]([O-])c1ccc2nn(Cc3ccccc3)cc2c1 16.2%
CC1(C)Cc2c(c(N3CCOCC3)nc3sc(C(=O)NCc4ccco4)c(N)c23)CO1 -2.46%
COc1ccc(S(=O)(=O)N2CCN(C(=O)c3cc4c(s3)CCC4)CC2)cc1 0.552%
CCCN1CCCn2nc(CNC(=O)[C@H]3CC[C@@H](N)C3)cc2C1 -7.32%
C[C@H](CO)N1C[C@H](C)[C@@H](CN(C)CC2CCCCC2)OCCCC[C@H](C)Oc2ccc(NS(=O)(=O)c3ccc(Cl)cc3)cc2C1=O 8.08%
COCCn1c(C)cc(-c2csc(N)n2)c1C 0.765%
O=C(O)COCC(=O)NCc1ccco1 1.03%
CC(C(=O)N1CCCC1)N1CCN(c2ccccc2O)CC1 (stereo unspecified) 5.92%
O=C(Nc1ccc(OCC(=O)N2CCOCC2)cc1)c1cncc(Br)c1 -1.75%
Fc1ccc(CSc2nnc(-c3cccnc3)n2Cc2ccco2)cc1 0.116%
CCCOc1ccc(CCC(=O)O)cc1 -3.23%
CCOc1ccc(CNc2nc(-c3nnc(-c4ccc(F)cc4)o3)nc3ccccc23)cc1 14.1%
O=c1/c(=C/c2ccco2)sc2nc3ccccc3n12 0.484%
Cc1c(C(=O)OCC2CCCO2)[nH]c2c1C(=O)CC(c1ccco1)C2 (stereo unspecified) -1.75%
O=C(COC(=O)c1ccc(F)cc1F)Nc1ncccn1 -18.2%
COc1ccc(CNC(=O)c2nc(Nc3ccc(C)cc3)c3ccccc3n2)cc1 -5.2%
Nc1ccccc1Sc1nccc(C(F)(F)F)n1 3.66%
O=C1CC(c2ccco2)Cc2nc(N3CCc4ccccc4C3)ncc21 (stereo unspecified) -4.59%
N#Cc1c2ccc(OCC(=O)NCc3ccco3)cc2n2ccccc12 0.334%
O=C1c2ccccc2S(=O)(=O)N1Cc1cccc(S(=O)(=O)N2CCOCC2)c1 5.11%
CC(=O)c1ccc(NC(=O)c2noc3c2CCC3)cc1 -2.31%
CCOC(=O)c1[nH]c(Cc2[nH]c(C(=O)OCC)c(C)c2C)c(C)c1C -0.0423%
CCc1nc(OCc2ccco2)c2sc3nc4c(cc3c2n1)COC(C)(C)C4 -2.36%
CN1C(=O)C(c2ccccc2[N+](=O)[O-])C(=O)c2ccccc21 (stereo unspecified) 3.98%
NC(=O)C1(N2CCCCC2)CCN(c2ccc(NC(=O)c3ccccc3F)cc2C(=O)O)CC1 -30%
C=CCNc1ncnc2c1CCN(C(=O)c1ccc(CSC)o1)CC2 2.9%
CCOc1ccc(-n2c3nc4ccccc4nc3c3c(=O)n(Cc4ccco4)cnc32)cc1 6.8%
